# Compounds with a hit are over-represented: about 3% of the library has one in this group of screens.
# C2C12 statin: suppressors of simvastatin-induced myotoxicity in C2C12 myotubes; rescue of ATP level, % at 7.49 µM; ATP luminescence, 48 h; scaled: DMSO 0, geranylgeraniol control 100; hit rate 0.78% among 330,000;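 active = mean ATP rescue above about 67%, or every replicate alone reaching that limit, limit read from the data, passing the limit was not always enough; inconclusive = no clear call, values can overlap the other calls; inactive = mean under the limit and some replicate under it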;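 note: myotubes were challenged with 10 µM simvastatin during compound exposure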
# Wnt act: Wnt/beta-catenin pathway activation; hit rate 1.2% among 300,000; activation, % at 9.35 µM; AID 743398; Wnt/beta-catenin reporter cell assay, activator, plate reader; in the data active = activation above about 30%, passing the limit was not always enough; inconclusive = no clear call, values can overlap the other calls;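 note: 0% = neutral control wells and 100% = positive control wells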
# esBAF inh: inhibitors of esBAF chromatin remodeling in mouse ES cells | Bmi1-luciferase knock-in reporter, 24 h; 100% = twice the neutral-well signal | hit rate 2% among 350,000 | reporter increase, % at 12.5 µM; in the data active = activation above about 40%; inconclusive = no clear call, values can overlap the other calls;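 note: 0% = median of the plate's neutral control wells and 100% = double that signal; a rise in the Bmi1 reporter signal indicates esBAF inhibition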
# MITF TRPM1 HTS: increases MITF-driven TRPM1 promoter luciferase signal. SK-MEL-5 TRPM1-promoter luciferase, 24 h; % of positive control, neutral wells = 0. hit rate 0.75% among 300,000. activation, % at 12.5 µM;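 active = mean activation of at least 80% with every replicate also reaching 80%; inconclusive = mean reaches 80% but some replicate falls short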;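 note: 0% = neutral control wells and 100% = parthenolide positive control wells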
# Active calls of the source: *; ? = inconclusive; · = no result shown.
SMILES,C2C12 statin,Wnt act,esBAF inh,MITF TRPM1 HTS
CC1CC(=O)c2cc(-c3ccccc3)oc2C1 (stereo unspecified),11,6,36,·
CCCNC(=O)Nc1ccc2c(c1)C(=O)N(C)C[C@H](OC)[C@H](C)CN(C(=O)C1CC1)[C@@H](C)CO2,-4,·,-2,·
C=CCNc1nc(Nc2ccccc2F)nc(OCC)n1,-10,18,85*,45
COc1cccc(NC(=O)NCCC2=CCCCC2)c1,-8,10,?,60
N/C(=N\OC(=O)COc1cc(Cl)c(Cl)cc1Cl)c1ccccn1,·,16,·,74
COC(=O)c1c(-c2ccc(SC)cc2)sc2ccccc12,7,22,70*,55
Cc1cc(C)nc(Nc2ccc(C)c([N+](=O)[O-])c2)n1,-12,9,49*,42
CC(C)c1nnc(NC(=O)c2cc3ccccc3o2)s1,-2,27,23,108*
O=C(NCCN1CCOCC1)c1cc(-c2ccc(F)cc2)on1,·,·,·,-26
O=C(Nc1scc(-c2ccc(F)cc2)c1C(=O)O)c1ccco1,-4,·,26,17
C[C@@H]1CN([C@H](C)CO)C(=O)c2cc(NC(=O)C3CCCCC3)ccc2O[C@@H](C)CCCCO[C@@H]1CN(C)S(=O)(=O)c1ccc(F)cc1,·,·,3,·
COc1cc(C2C3=C(CC(C)(C)CC3=O)Nc3c2c(=O)[nH]c(=O)n3Cc2ccccc2)ccc1O (stereo unspecified),·,33*,·,-9
Cc1cc(C(=O)COC(=O)c2ccc(O)cc2)c(C)n1CC(F)(F)F,4,51*,95*,·
Cc1ccc(C(=O)NCCCc2ccccc2)s1,·,53*,·,87*
O=C(NCCc1ccccc1)c1c(O)c2ccccc2[nH]c1=O,-12,5,50*,38
C[C@@H]1CCCCO[C@H](CN(C)Cc2ccc(C(F)(F)F)cc2)[C@H](C)CN([C@@H](C)CO)C(=O)c2cc(NC(=O)c3ccncc3)ccc2O1,76*,·,2,·
O=C(CCCc1ccccc1)Nc1ccccc1[N+](=O)[O-],1,2,53*,44
COc1ccc(-c2cc(C(=O)Nc3ccccc3)on2)cc1,·,13,·,101*
COc1ccc(/C=C(/NC(=O)c2ccccc2Cl)C(=O)NCCCC(=O)O)cc1,·,-1,·,5
CC1CCCC(C)N1C(=O)C1CC(c2ccc(F)cc2)=NO1 (stereo unspecified),92*,-4,39,39
CCN(CC)c1ccc(/C=N/NC(=O)c2ccc(Br)o2)cc1,·,0,·,116*
O=C1c2ccccc2S(=O)(=O)N1CC1CC(c2ccc(Cl)cc2)=NO1 (stereo unspecified),·,46*,·,32
O=C1C(=O)N(CCO)C(c2ccccc2)/C1=C(\O)c1ccccc1 (stereo unspecified),12,-4,-6,7
N#C/C(=C\Nc1ccc2c(c1)OCCO2)c1nc(-c2ccccc2)cs1,·,-6,·,20
Cc1cc(NC(=O)/C=C/c2ccc(F)cc2)n(-c2nc3ccccc3[nH]2)n1,·,-2,·,31
SMILES,C2C12 statin,Wnt act,esBAF inh,MITF TRPM1 HTS
CCOC(=O)NC(=O)/C(N=Nc1cc(C)cc(C)c1)=C(\C)O,·,0,·,-4
Clc1ccc(/C=N/Nc2nc(Cl)nc3ccccc23)cc1,-6,·,58*,·
CC1CCN(c2ccc(NC(=S)NC(=O)c3ccco3)cc2)CC1,6,·,46*,17
Cc1cc(Cl)cc2sc(NC(=O)c3ccco3)nc12,4,·,17,88*
O=S(=O)(c1cccc2nsnc12)N1CCNCC1,14,1,-4,-3
CO[C@@H](CN(C)C(=O)c1ccccc1F)[C@H](C)CN([C@H](C)CO)S(=O)(=O)c1ccc(C)cc1,15,·,-9,·
CCC(CC)C(=O)NCCc1cc2ccc(C)cc2[nH]c1=O,-41,-2,-2,1
CC1CCCN(CCOc2ccc3ccccc3c2Br)C1 (stereo unspecified),·,-1,·,96*
COc1ccc(C(=O)NCCn2cc(SCC(=O)NCc3ccco3)c3ccccc32)cc1,29,·,52*,4
COc1ncccc1-c1nnn(-c2ccc(F)cc2)n1,-10,34*,54*,-15
COc1cccc(S(=O)(=O)Nc2ccc3c(c2)OC[C@@H](C)N(C(=O)Cc2cccnc2)C[C@@H](C)[C@@H](OC)CN(C)C3=O)c1,10,·,4,·
COc1ccc(NC(=O)Nc2cccc3c2O[C@@H](CN(C)C(=O)Nc2ccccc2)[C@H](C)CN([C@@H](C)CO)C3=O)cc1,9,·,1,·
O=C(COC(=O)c1n[nH]c2ccccc12)NC(=O)NCc1ccco1,73*,·,-2,-9
O=C(N/N=C/c1ccc(OC2CSC2)cc1)c1ccccc1,16,·,67*,67
CC=Cc1ccc2n(c1=O)C[C@H]1[C@H](CO)[C@@H](C(=O)NCc3ccc4c(c3)OCO4)[C@@H]2N1C(=O)C1CC1 (mixture of isomers),-8,·,-18,·
CCOC(=O)c1sc2nc(C3CC3)cc(-c3ccc(OC)cc3)c2c1N,98*,·,-6,-5
COc1ccc(C(=O)/C=C/c2ccccc2C(F)(F)F)cc1,-3,34*,14,-15
CC1=CC(C)(C)N2C(=O)C3(C(C#N)=C(N)OC4=C3C(=O)CC(C)(C)C4)c3c(C)c(C)cc1c32 (stereo unspecified),92*,-3,-3,-9
O=C(C[C@H]1C=C[C@H](NC(=O)c2cccc(F)c2)[C@@H](CO)O1)Nc1nccs1,4,·,-4,·
O=C(CSc1nc2ccccc2[nH]1)NCc1ccccc1,20,18,43*,·
COc1cc(-c2nnc(COc3ccc(Cl)cc3C)o2)cc(OC)c1OC,-11,-5,-4,2
CCC(=O)Nc1ccc(N2CCN(Cc3ccccc3)CC2)cc1,-7,-5,-8,0
C[C@H](CO)N1C[C@H](C)[C@H](CN(C)S(=O)(=O)c2ccc(F)cc2)Oc2ncc(-c3ccccc3)cc2C1=O,31,·,·,·
Cc1ccc(S(=O)(=O)N[C@H]2C=C[C@@H](CC(=O)NCc3ccncn3)O[C@H]2CO)cc1,-5,·,3,·
CCOc1ccc(/C=C2\CCC(C3CCCC3)C2=O)cc1 (stereo unspecified),-8,?,-6,123*
SMILES,C2C12 statin,Wnt act,esBAF inh,MITF TRPM1 HTS
CCCC#Cc1ccc2c(c1)O[C@@H](CN(C)C)[C@@H](C)CN([C@H](C)CO)S2(=O)=O,14,·,-3,·
O=C(Oc1coc(CSc2ncccn2)cc1=O)c1ccc(Br)o1,·,-1,·,-13
COc1ccc(OC)c(NC(=S)NCCSc2ccc(C)cc2)c1,·,-2,·,-2
CCn1nnnc1SCC(=O)c1ccc2c(c1)OCCO2,-2,12,?,16
COc1ccc(NC(=O)N(C)C[C@H]2Oc3ccc(NS(C)(=O)=O)cc3CC(=O)N([C@@H](C)CO)C[C@@H]2C)cc1,-8,·,1,·
Cn1c2c(c(=O)n(C)c1=O)CN(Cc1ccc3c(c1)OCO3)CN2,112*,-1,-5,-3
CN(C)CC(O)c1ccc(C=Cc2ccc(Cl)cc2)cc1 (stereo unspecified),-7,?,49*,-78
O=C(c1cnccn1)N1CC[C@@H]2[C@H](CO)Nc3ccc(C#Cc4cccnc4)cc3[C@@H]21,-26,·,3,·
C[C@@H]1CN([C@@H](C)CO)C(=O)c2cccc(NC(=O)c3ccc(-c4nccs4)cc3)c2O[C@H]1CN(C)S(=O)(=O)c1cccs1,·,·,-1,·
